Assay outcomes as filed in PubChem.
The list is not random: actives were taken first. Their share in the collection is about 11%.
Pf growth 48h: Primary qHTS for delayed death inhibitors of the malarial parasite plastid, 48 hour incubation | Potency, µM (highest dose often 28.7 µM), most hits filed as inhibitors | AID 504832, 2011 | P. falciparum luciferase growth in erythrocytes, 48 h | 310,000 compounds, 5.9% hits
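Compounds are pin-transferred into medium, infected erythrocytes (2% hematocrit, 0.1% parasitemia final) are added, and plates sit one parasite generation at 37 C in 5% CO2. Detection reagent is then added and luminescence measured.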
Vaccinia mCherry: qHTS for Stage-Specific Inhibitors of Vaccinia Orthopoxvirus: mCherry Reporter Primary qHTS; Vaccinia virus mCherry reporter infection, fluorescence; 310,000 compounds, 0.63% hits; Potency, µM (doses to about 36.5 µM), most hits filed as inhibitors; calls by dose curve; tested in A549 cells; further: nearly all actives have a fitted effect of over 35% in size
HCV inh: qHTS Assay for Inhibitors of Hepatitis C Virus (HCV); Huh7.5.1 HCVcc-Cre infection, luciferase reporter, 44 h; AID 651820, 2012; 340,000 compounds, 3.4% hits; Potency, µM (titrated, usually from 41.8 µM), hits mostly inhibitors
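Compounds are dispensed onto cells plated 4 h earlier at 1,000 per well, with HCVcc-Cre virus (about 0.5 moi) added next. Following 44 h of culture, luminescent signal is measured for 15 sec after 15 min with substrate at room temperature.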
NS1 function inh: qHTS Assay for Inhibitors of Influenza NS1 Protein Function | AID 2326, 2010 | 270,000 compounds, 0.4% hits | Potency, µM (highest dose often 46.1 µM); calls by dose curve; further: actives are rising curves; nearly all actives have a fitted effect of over 50% in size
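A cell-based growth assay was used: compounds that relieve NS1-induced slow growth of budding yeast raise OD600. Assay medium was yeast nitrogen base with ammonium sulphate and -URA supplement, pH 6.0, with 2% galactose.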
VACV Venus inh: qHTS for Stage-Specific Inhibitors of Vaccinia Orthopoxvirus: Venus Reporter Primary qHTS; AID 720580, 2013; 330,000 compounds, 0.46% hits; Potency, µM (titrated, usually from 36.5 µM), actives largely listed as inhibitors; Vaccinia virus Venus reporter expression, fluorescence; calls by dose curve; tested in A549 cells; further: nearly all actives have a fitted effect of over 30% in size
Pf growth 96h: Primary qHTS for delayed death inhibitors of the malarial parasite plastid, 96 hour incubation. Potency, µM (top dose mostly 28.7 µM), most hits filed as inhibitors. AID 504834, 2011. 320,000 compounds, 6.9% hits. P. falciparum luciferase reporter growth, 96 h
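Parasite growth measured via integrated firefly luciferase reporter in P. falciparum. Infected erythrocytes at 2% hematocrit, 0.05% parasitemia final were treated 96 hours at 37 C under 5% CO2, and luminescence was read.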
Each line names hits and unclear results; the compound was inactive in the other large screens. Unless noted, the call rests on the fitted dose curve; in most records, active means well fitted inhibition curve with a large enough effect; inconclusive means small, poorly fitted or top-dose-only effect, or another doubt; inactive means no such curve, though single readings can be large or run the other way.

COc1nc(Nc2ccc(C(C)=O)cc2)nc(OC)n1	Pf growth 48h 15µM
CCOC(=O)c1sc2nc(C)c([N+](=O)[O-])c(COC)c2c1N	Pf growth 48h 10.4µM
N#Cc1ccccc1OCC(=O)NCC(c1ccc(F)cc1)N1CCOCC1 (stereo not given)	Pf growth 48h inconclusive (no result: Vaccinia mCherry, NS1 function inh, VACV Venus inh)
COc1cccc(-c2nnc3n2N=C(C(C)(C)C)CS3)c1	Pf growth 48h inconclusive, HCV inh 11µM, Pf growth 96h 13µM (no result: Vaccinia mCherry, VACV Venus inh)
Cc1nn(-c2ccccc2)c(C)c1NC(=O)COC(=O)[C@@H](NC(=O)c1ccccc1)C(C)C	none (no result: NS1 function inh)
CC(CNS(=O)(=O)c1ccc(Cl)cc1)n1cncn1 (stereo not given)	none
CCN1C=CC2=C(C#N)C(N)C(C#N)(C#N)C(c3ccccc3C(F)(F)F)C2C1 (stereo not given)	Pf growth 48h 2.9µM, Pf growth 96h inconclusive (no result: Vaccinia mCherry)
COc1ccc(C(=O)Nc2ccc(Nc3ccccc3)cc2)cc1[N+](=O)[O-]	HCV inh 11µM (no result: Vaccinia mCherry, VACV Venus inh)
CCOC(=O)c1c(/N=C/c2cc(C)ccc2O)sc2c1CCN(C)C2	Pf growth 96h inconclusive
O=C(NC(=S)NNC(=O)c1cnccn1)c1ccc(F)cc1	Pf growth 48h 15µM, Vaccinia mCherry inconclusive, HCV inh 14µM, VACV Venus inh inconclusive (no result: NS1 function inh)
CCOc1ccc(NC(=O)CN(c2ccc(OC)cc2)S(=O)(=O)c2cccs2)cc1	none (no result: Vaccinia mCherry, NS1 function inh, VACV Venus inh)
Cc1ccc(Cn2nc(C)c(C(=O)NCC(c3cccs3)N3CCOCC3)c2Cl)cc1 (stereo not given)	Pf growth 48h 12µM, Pf growth 96h inconclusive (no result: NS1 function inh)
COc1ccc(CNc2nnnn2C)c(OC)c1	none
COCCNC(=O)C1(C)CCCN(Cc2ccc(Cl)c(Cl)c2)C1 (stereo not given)	none (no result: Pf growth 48h, HCV inh, NS1 function inh, Pf growth 96h)
CCOc1cc(C2CC(=O)NC3=C2C(=O)C(C(=O)OC)C(C)C3)cc(Cl)c1O (stereo not given)	Pf growth 48h 1.17µM, VACV Venus inh inconclusive (no result: Vaccinia mCherry)
Cc1ccc(NC(=O)c2ncn(CCCN(CCCn3cnc(C(=O)Nc4ccc(C)c(C)c4)n3)Cc3ccc4[nH]ccc4c3)n2)cc1C	HCV inh inconclusive, VACV Venus inh inconclusive (no result: Pf growth 48h, NS1 function inh, Pf growth 96h)
CCOC(=O)C1CCN(S(=O)(=O)c2ccc(C)c(C(=O)NC3CCCCC3)c2)CC1	Pf growth 96h inconclusive
Cc1ccc(N(CC(O)Cn2c3ccccc3c3ccccc32)S(C)(=O)=O)c(C)c1 (stereo not given)	Pf growth 48h 4.7µM (no result: Vaccinia mCherry, VACV Venus inh, Pf growth 96h)
CCN(C(=O)COC(=O)c1cnccn1)c1cccc2ccccc12	none (no result: Pf growth 48h, NS1 function inh, Pf growth 96h)
COc1ccc(-n2c(=O)c3ccccc3n(CC(=O)OCc3ccccc3)c2=O)cc1OC	none (no result: NS1 function inh)
Cc1ccc(-n2nc(C)c3c(C)c(CCC(=O)NCC4CCCO4)c(=O)n(C)c32)cc1 (stereo not given)	Pf growth 48h inconclusive, Pf growth 96h inconclusive (no result: Vaccinia mCherry, VACV Venus inh)
Cc1ccc(OCC(=O)N(Cc2ccc(Cl)cc2)Cc2ccco2)cc1C	none (no result: Pf growth 48h, HCV inh, NS1 function inh, Pf growth 96h)
Cc1cc(C)cc(N(CCC#N)C(=O)COC(=O)c2ccc(OCc3c(C)noc3C)cc2)c1	Pf growth 48h inconclusive, HCV inh inconclusive, Pf growth 96h 10µM (no result: NS1 function inh)
COCCN(Cc1cn[nH]c1-c1ccc2cc(OC)ccc2c1)C(C)C	Pf growth 96h 12µM
CCS(=O)(=O)N1CCC(C(=O)NCc2cccs2)CC1	HCV inh inconclusive, Pf growth 96h 7.4µM
O=C(Nc1cc(Cl)ccc1N1CCOCC1)c1ccc2c(c1)OCO2	none (no result: Pf growth 48h, HCV inh, NS1 function inh, Pf growth 96h)
C=CCn1c(=N)c(C(=O)NCCCOC)cc2c(=O)n3ccccc3nc21	none
CC(=O)c1c(C)[nH]c(C(=O)OCc2c(F)cccc2Cl)c1C	Vaccinia mCherry inconclusive, HCV inh 10µM (no result: NS1 function inh)
COC(=O)c1ccc(NC(=O)CCN2CCN(Cc3ccccc3)CC2)cc1	Pf growth 48h 13µM
CCOP(=S)(OCC)N1CCOCCOCCN(P(=S)(OCC)OCC)CCOCCOCC1	Pf growth 48h 6.6µM, Pf growth 96h inconclusive (no result: NS1 function inh)
N#C/C(=C(/O)CN1CCOCC1)c1nc(-c2ccccc2)cs1	Pf growth 96h inconclusive (no result: Pf growth 48h)
COc1cc(/C=N\Nc2nncn2N)ccc1OC(C)=O	Vaccinia mCherry 16µM, VACV Venus inh 20µM, Pf growth 96h 0.93µM
